Reference: PubChem BioAssay (Tox21)
Inconclusive results are not listed. Entries that show only a call come without a potency. A number with no mark means an inactive call. Activity calls are given as the source filed them. Calls come from the whole dose curve; as a rule, active = well fitted curve in the direction sought with a large enough effect in the repeat runs; inconclusive = weak or mixed curves; inactive = no such curve, though single readings can be large; an effect the other way counts as inactive or inconclusive.

Columns and labels:
[1] = qHTS RealTime-Glo MT Cell Viability Assay in HEK293 cells - 16 hour (AID 1224872); conditions: RealTime-Glo luminescence; series mostly up to 76.8 µM; note: nearly all actives have a fitted effect of over 50% in size; note: potency is the fitted concentration of half-maximal effect
Outline: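 HEK293 cells seeded with NanoLuc/prosubstrate reagent, rested 5 h at 37 C, then dosed and kept at 37 C up to 40 h. Nonlytic real-time luminescence from viable cells read at 0, 8, 16, 24, 32 and 40 h.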

[2] = qHTS RealTime-Glo MT Cell Viability Assay in HepG2 cells - 8 hour (AID 1224873); conditions: RealTime-Glo luminescence; series mostly up to 76.8 µM; note: nearly all actives have a fitted effect of over 55% in size
Outline: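 Real-time viability: cells seeded at 600 per well together with NanoLuc and cell-permeant prosubstrate, compounds added after 5 h incubation. Luminescence tracked at 0, 8, 16, 24, 32 and 40 h of exposure.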

[3] = A CellTox Green Cytotoxicity Assay to monitor cytotoxicity in HEK293 cells - 24 hour (AID 1224875); conditions: CellTox Green fluorescence; series mostly up to 76.8 µM; note: nearly all actives have a fitted effect of over 45% in size; note: potency is the fitted concentration of half-maximal effect
Outline: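 Fluorescence from a DNA-binding dye excluded by viable cells was measured repeatedly in the same HEK293 wells (600 cells/well) during continuous compound exposure at 37 C. Each assay gives one read point: 0, 8, 16, 24, 32 or 40 h.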

[4] = A CellTox Green Cytotoxicity Assay to monitor cytotoxicity in HepG2 cells - 16 hour (AID 1224876); conditions: CellTox Green fluorescence; series mostly up to 76.8 µM; note: nearly all actives have a fitted effect of over 45% in size; note: potency is the fitted concentration of half-maximal effect
Outline: (§1)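 Real-time cytotoxicity: fluorescence of a cell-impermeant cyanine dye binding DNA of dead HepG2 cells, measured repeatedly (0–40 h) during compound exposure at 37 C. Cells seeded 600/well with reagent, dosed after 5 h.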

[5] = A CellTox Green Cytotoxicity Assay to monitor cytotoxicity in HepG2 cells - 24 hour (AID 1224878); conditions: CellTox Green fluorescence; series mostly up to 76.8 µM; note: nearly all actives have a fitted effect of over 45% in size; note: potency is the fitted concentration of half-maximal effect
Outline: as §1

[6] = A CellTox Green Cytotoxicity Assay to monitor cytotoxicity in HepG2 cells - 40 hour (AID 1224879); conditions: CellTox Green fluorescence; series mostly up to 76.8 µM; note: nearly all actives have a fitted effect of over 40% in size; note: potency is the fitted concentration of half-maximal effect
Outline: as §1

[7] = qHTS RealTime-Glo MT Cell Viability Assay in HepG2 cells - 32 hour (AID 1224877); conditions: RealTime-Glo luminescence; series mostly up to 76.8 µM; note: nearly all actives have a fitted effect of over 55% in size; note: potency is the fitted concentration of half-maximal effect
Outline: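 HepG2 cells (600/well) were dispensed with RealTime-Glo reagents, incubated 5 h at 37 °C, then treated with compounds in DMSO for up to 40 h. Nonlytic NanoLuc luminescence reflecting viable cells was read at each stated time point.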

[8] = qHTS RealTime-Glo MT Cell Viability Assay in HEK293 cells - 0 hour (AID 1224880); conditions: RealTime-Glo luminescence; series mostly up to 76.8 µM; note: top concentration of the series differs between compounds; nearly all actives have a fitted effect of over 45% in size
Outline: (§2)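 Luminescence, which tracks viable cell number through reduction of the prosubstrate to a NanoLuc substrate, was read over continuous 37 C culture. Cells (600/well) were premixed with reagent and rested 5 h before 23 nL of compound in DMSO was pinned.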

[9] = qHTS RealTime-Glo MT Cell Viability Assay in HEK293 cells - 40 hour (AID 1224874); conditions: RealTime-Glo luminescence; max response: stronger effect = lower value; note: nearly all actives have a fitted effect of over 50% in size; note: potency is the fitted concentration of half-maximal effect
Outline: as §2

Q: For `Fc1ccc([C@@H]2CCNC[C@H]2COc2ccc3c(c2)OCO3)cc1`, which Potency [1] is on record?
A: inactive

Q: What about the Potency [2] of the same molecule?
A: inactive

Q: What about the Potency [3] of the same molecule?
A: inactive

Q: What about the Potency [4] of the same molecule?
A: 23.9 µM (active)

Q: What about the Potency [5] of the same molecule?
A: 26.8 µM (active)

Q: And the Potency [6]?
A: 26.8 µM (active)

Q: Which Potency [2] does the source give for `O=Cc1cc(O)ccc1Br` here?
A: inactive

Q: What about the Potency [4] of the same molecule?
A: inactive

Q: What about the Potency [7] of the same molecule?
A: inactive

Q: What about the Potency [8] of the same molecule?
A: inactive

Q: What does the source list for `S=c1[nH]c2ccccc2s1`?
A: Potency [1]: inactive; Potency [2]: inactive; Potency [3]: 43.6 µM (active); Potency [7]: inactive; Potency [6]: inactive; Potency [8]: inactive

Q: With `O=C(Nc1cccc(C(F)(F)F)c1)c1cc(Br)cc(Br)c1O` as the molecule, how does the Potency [2] read?
A: inactive

Q: What about the Potency [9] of the same molecule?
A: 3.89 µM (active)

Q: And the Potency [3]?
A: inactive

Q: And the Potency [5]?
A: 19.5 µM (active)

Q: And the Potency [6]?
A: 19.5 µM (active)

Q: With `Cc1ccc(O)c2ncccc12` as the molecule, how does the Potency [1] read?
A: inactive

Q: What about the Potency [2] of the same molecule?
A: inactive

Q: What about the Potency [3] of the same molecule?
A: inactive

Q: What about the Potency [4] of the same molecule?
A: inactive

Q: And the Potency [7]?
A: inactive

Q: What about the Potency [6] of the same molecule?
A: 7.56 µM (active)

Q: And the Potency [8]?
A: inactive

Q: With `C/C=C(\C)C(=O)OCc1ccccc1` as the molecule, how does the Potency [2] read?
A: inactive

Q: And the max response [9]?
A: -2.09%

Q: What about the Potency [3] of the same molecule?
A: inactive

Q: What about the Potency [4] of the same molecule?
A: inactive

Q: And the Potency [7]?
A: inactive

Q: What about the Potency [5] of the same molecule?
A: inactive

Q: What about the Potency [6] of the same molecule?
A: inactive

Q: What about the Potency [8] of the same molecule?
A: inactive

Q: With `O=CC=C(c1ccccc1)c1ccccc1` as the molecule, how does the Potency [2] read?
A: inactive

Q: What about the Potency [9] of the same molecule?
A: 17.5 µM (active)

Q: And the Potency [4]?
A: inactive

Q: And the Potency [7]?
A: inactive

Q: What about the Potency [5] of the same molecule?
A: inactive

Q: And the Potency [6]?
A: inactive

Q: And the Potency [8]?
A: inactive

Q: With `O=C(OCC(COC(=O)c1ccccc1)(COC(=O)c1ccccc1)COC(=O)c1ccccc1)c1ccccc1` as the molecule, how does the Potency [1] read?
A: 43.6 µM (active)

Q: What about the Potency [9] of the same molecule?
A: 48.9 µM (active)

Q: What about the Potency [4] of the same molecule?
A: inactive

Q: What about the Potency [7] of the same molecule?
A: inactive

Q: And the Potency [5]?
A: inactive

Q: What about the Potency [6] of the same molecule?
A: inactive

Q: What about the Potency [8] of the same molecule?
A: inactive

Q: Which Potency [1] does the source give for `CCc1cc(SCc2sc(-c3ccc(C(F)(F)F)cc3)nc2CN2CCN(c3ccc(OC)cc3)CC2)ccc1OCC(=O)O` here?
A: 19.5 µM (active)

Q: What about the Potency [2] of the same molecule?
A: inactive

Q: And the Potency [9]?
A: 19.5 µM (active)

Q: What about the Potency [4] of the same molecule?
A: inactive

Q: And the Potency [5]?
A: inactive

Q: And the Potency [8]?
A: inactive

Q: Which results are given for `CCCCCCCCCCCCCCCC(=O)OC[C@H](O)[C@H]1OC(=O)C(O)=C1O`?
A: Potency [1]: inactive; Potency [2]: inactive; max response [9]: -4.9%; Potency [7]: inactive; Potency [5]: inactive; Potency [6]: inactive

Q: Which results are given for `OCc1c[nH]c2ccccc12`?
A: Potency [7]: inactive; Potency [5]: inactive; Potency [8]: inactive

Q: Which results are given for `CN(C)c1ccc(C2(c3ccc(N(C)C)cc3)OC(=O)c3cc(N(C)C)ccc32)cc1`?
A: Potency [1]: inactive; max response [9]: -1.22%; Potency [3]: inactive; Potency [4]: inactive; Potency [5]: inactive; Potency [6]: inactive; Potency [8]: inactive

Q: Which Potency [2] does the source give for `CCCCCCC[N+](CC)(CC)CCCCc1ccc(Cl)cc1` here?
A: inactive

Q: What about the Potency [9] of the same molecule?
A: 1.9 µM (active)

Q: What about the Potency [3] of the same molecule?
A: inactive

Q: What about the Potency [4] of the same molecule?
A: 26.8 µM (active)

Q: And the Potency [7]?
A: 23.9 µM (active)

Q: And the Potency [5]?
A: 26.8 µM (active)

Q: What about the Potency [6] of the same molecule?
A: 23.9 µM (active)

Q: And the Potency [8]?
A: inactive

Q: With `O=C1CCCc2c1cc1ccc3cccc4ccc2c1c34` as the molecule, how does the Potency [9] read?
A: 9.89 µM (active)

Q: What about the Potency [3] of the same molecule?
A: inactive

Q: And the Potency [7]?
A: inactive

Q: What about the Potency [5] of the same molecule?
A: inactive

Q: What about the Potency [6] of the same molecule?
A: inactive

Q: What about the Potency [8] of the same molecule?
A: inactive
